# Data as given in the supplement of paper PMC10037445.
# “And” between values parts separate entries of the source, which are not always exact repeats. Equal entries are not always repeated. In all, about 2,900 compounds were measured (“IRF Lucia reporter activity, fold change vs agonist alone”: median about 0.9, highest 2% from about 2.8 on). Many of the other results were omitted from the sample, so the highest values are more common in it than they were.
# Experiments:
# RAW-Dual [1] = experiment: IRF Lucia reporter activity, fold change vs agonist alone; cytotoxicity flag (confluency mask): not cytotoxic; higher = enhanced IRF activity
# Outline: (§1)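 RAW-Dual macrophages (50,000 cells/well in DMEM, 384-well plates) received 50 nL of library stock by pin tool, then a PRR agonist 1 h later, and were kept at 37 °C, 5% CO2. After 20 hours, supernatant was read for IRF by QuantiLuc luminescence and for NF-κB by QuantiBlue absorbance at 620 nm. Reporter activity is fold change over agonist-alone wells. Cytotoxic wells had IncuCyte confluency below 70% of agonist controls in both mask sets.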
# RAW-Dual [2] = experiment: IRF Lucia reporter activity, fold change vs agonist alone; higher = enhanced IRF activity; conditions: agonist: MPLA (TLR4) […]
# Outline: as §1
# RAW-Dual [3] = experiment: IRF Lucia reporter activity, fold change vs agonist alone; cytotoxicity flag (confluency mask): cytotoxic (confluency <70% of control); higher = enhanced IRF activity
# Outline: as §1
# [4] = agonist: 3'3'-cGAMP (STING) 10 ug/mL
# [5] = library stock concentration (final ~1000-fold dilution): 10 mM, cytotoxicity flag (confluency mask): not cytotoxic
smiles,measurement,setting,value
COC(=O)C1=C(C)NC(C)=C(C(=O)OCCN(C)Cc2ccccc2)C1c1cccc([N+](=O)[O-])c1.Cl (stereo not drawn) (library stock concentration (final ~1000-fold dilution): 10 mM),IRF Lucia reporter activity,RAW-Dual [1]; [4],0.3
same,IRF Lucia reporter activity,RAW-Dual [1]; agonist: LPS (TLR4) 0.1 ug/mL,1.4
COC(=O)C1=C(C)NC(C)=C(C(=O)OCCN(C)Cc2ccccc2)C1c1cccc([N+](=O)[O-])c1.Cl (stereo not drawn),IRF Lucia reporter activity,RAW-Dual [2]; [5],1.12
COC(=O)C1=C(C)NC(C)=C(C(=O)OC(C)(C)CN(C)CCC(c2ccccc2)c2ccccc2)C1c1cccc([N+](=O)[O-])c1.Cl (stereo not drawn),IRF Lucia reporter activity,RAW-Dual [2]; [5],2.1
COC(=O)C1=C(C)NC(C)=C(C(=O)OC(C)(C)CN(C)CCC(c2ccccc2)c2ccccc2)C1c1cccc([N+](=O)[O-])c1.Cl (stereo not drawn) (library stock concentration (final ~1000-fold dilution): 10 mM),IRF Lucia reporter activity,RAW-Dual [1]; [4],0.139
same,IRF Lucia reporter activity,RAW-Dual [1]; agonist: LPS (TLR4) 0.1 ug/mL,3.23
COC(=O)C1=C(C)NC(C)=C(C(=O)OC(C)(C)CN(C)CCC(c2ccccc2)c2ccccc2)C1c1cccc([N+](=O)[O-])c1 (stereo not drawn),IRF Lucia reporter activity,RAW-Dual [2]; [5],2.39
COC(=O)c1ccc(O)c(NC(=O)COc2ccc(C34CC5CC(CC(C5)C3)C4)cc2)c1 (library stock concentration (final ~1000-fold dilution): 10 mM),IRF Lucia reporter activity,RAW-Dual [1]; [4],0.925
same,IRF Lucia reporter activity,RAW-Dual [1]; agonist: LPS (TLR4) 0.1 ug/mL,1.14
CC(C)Cc1ccc([C@@H](C)C(=O)O)cc1 (library stock concentration (final ~1000-fold dilution): 10 mM),IRF Lucia reporter activity,RAW-Dual [1]; [4],0.953
same,IRF Lucia reporter activity,RAW-Dual [1]; agonist: LPS (TLR4) 0.1 ug/mL,1.08
CCC(C)C(=O)OC1CC(C)C=C2C=CC(C)C(CCC3CC(O)CC(=O)O3)C21 (stereo not drawn) (library stock concentration (final ~1000-fold dilution): 10 mM),IRF Lucia reporter activity,RAW-Dual [1]; [4],0.497
same,IRF Lucia reporter activity,RAW-Dual [1]; agonist: LPS (TLR4) 0.1 ug/mL,0.764
CCC(C)C(=O)OC1CC(C)C=C2C=CC(C)C(CCC3CC(O)CC(=O)O3)C21 (stereo not drawn),IRF Lucia reporter activity,RAW-Dual [2]; [5],0.744
Cc1cc(/C=C/C#N)cc(C)c1Nc1ccnc(Nc2ccc(C#N)cc2)n1,IRF Lucia reporter activity,RAW-Dual [2]; [5],0.64
Cc1cc(C#N)cc(C)c1Oc1nc(Nc2ccc(C#N)cc2)nc(N)c1Br,IRF Lucia reporter activity,RAW-Dual [2]; [5],2.4
Cc1cc(C)c(Nc2ccnc(Nc3ccc(C#N)cc3)n2)c(C)c1 (library stock concentration (final ~1000-fold dilution): 10 mM),IRF Lucia reporter activity,RAW-Dual [3]; [4],0.691
same,IRF Lucia reporter activity,RAW-Dual [3]; agonist: LPS (TLR4) 0.1 ug/mL,0.81
Cc1cc(C#N)cc(C)c1Oc1nc(Nc2ccc(C#N)cc2)nc(N)c1Br (library stock concentration (final ~1000-fold dilution): 10 mM),IRF Lucia reporter activity,RAW-Dual [1]; [4],1.09
same,IRF Lucia reporter activity,RAW-Dual [1]; agonist: LPS (TLR4) 0.1 ug/mL,2.87
Cc1cc(C)c(Nc2ccnc(Nc3ccc(C#N)cc3)n2)c(C)c1,IRF Lucia reporter activity,"RAW-Dual [2]; library stock concentration (final ~1000-fold dilution): 10 mM, cytotoxicity flag (confluency mask): cytotoxic (confluency <70% of control)",1.7
Cc1cc(/C=C/C#N)cc(C)c1Nc1ccnc(Nc2ccc(C#N)cc2)n1 (library stock concentration (final ~1000-fold dilution): 10 mM),IRF Lucia reporter activity,RAW-Dual [1]; [4],0.03
same,IRF Lucia reporter activity,RAW-Dual [1]; agonist: LPS (TLR4) 0.1 ug/mL,0.489
CC1CNc2c(cccc2S(=O)(=O)NC(CCCNC(=N)N)C(=O)N2CCC(C)CC2C(=O)O)C1 (stereo not drawn),IRF Lucia reporter activity,RAW-Dual [2]; [5],0.948
CC1CNc2c(cccc2S(=O)(=O)NC(CCCNC(=N)N)C(=O)N2CCC(C)CC2C(=O)O)C1 (stereo not drawn) (library stock concentration (final ~1000-fold dilution): 10 mM),IRF Lucia reporter activity,RAW-Dual [1]; [4],1.01
same,IRF Lucia reporter activity,RAW-Dual [1]; agonist: LPS (TLR4) 0.1 ug/mL,0.919
O=C(O)c1cc(I)ccc1NC(=O)C(Cc1ccccc1)NCc1ccccc1 (stereo not drawn),IRF Lucia reporter activity,RAW-Dual [2]; [5],1.05
O=C(O)c1cc(I)ccc1NC(=O)C(Cc1ccccc1)NCc1ccccc1 (stereo not drawn) (library stock concentration (final ~1000-fold dilution): 10 mM),IRF Lucia reporter activity,RAW-Dual [1]; [4],1.17
same,IRF Lucia reporter activity,RAW-Dual [1]; agonist: LPS (TLR4) 0.1 ug/mL,1.41
Nc1nc2[nH]cc(CCc3ccc(C(=O)NC(CCC(=O)O)C(=O)O)cc3)c2c(=O)[nH]1 (stereo not drawn),IRF Lucia reporter activity,"RAW-Dual [2]; library stock concentration (final ~1000-fold dilution): 10 mM water, cytotoxicity flag (confluency mask): not cytotoxic",1.12
Nc1nc2[nH]cc(CCc3ccc(C(=O)NC(CCC(=O)O)C(=O)O)cc3)c2c(=O)[nH]1 (stereo not drawn) (library stock concentration (final ~1000-fold dilution): 10 mM water),IRF Lucia reporter activity,RAW-Dual [1]; [4],1.15 and 0.82
same,IRF Lucia reporter activity,RAW-Dual [1]; agonist: LPS (TLR4) 0.1 ug/mL,0.998 and 0.771
CN1C(=O)NC(Cc2c[nH]c3c(Cl)cccc23)C1=O (stereo not drawn) (library stock concentration (final ~1000-fold dilution): 10 mM),IRF Lucia reporter activity,RAW-Dual [1]; [4],0.896
same,IRF Lucia reporter activity,RAW-Dual [1]; agonist: LPS (TLR4) 0.1 ug/mL,0.697
CC(C)CC1NC(=O)C(C(C)C)NC(=O)C2CCCN2C(=O)C(CC(=O)O)NC(=O)C(Cc2c[nH]c3ccccc23)NC1=O (stereo not drawn) (library stock concentration (final ~1000-fold dilution): 10 mM),IRF Lucia reporter activity,RAW-Dual [1]; [4],1.23
same,IRF Lucia reporter activity,RAW-Dual [1]; agonist: LPS (TLR4) 0.1 ug/mL,1.01
CN1C(=O)C(Cc2c[nH]c3ccccc23)NC1=S (stereo not drawn) (library stock concentration (final ~1000-fold dilution): 10 mM),IRF Lucia reporter activity,RAW-Dual [1]; [4],0.553
same,IRF Lucia reporter activity,RAW-Dual [1]; agonist: LPS (TLR4) 0.1 ug/mL,3.04
